Source: paper PMC5540273 (PLoS ONE, 2017)

Experiments:
Settings in all cases: concentration: 1 μM, replicates: in singlicate; n = 1
BMPR1A = tested on: BMPR1A
BMPR1B = tested on: BMPR1B
BMPR2 = tested on: BMPR2
BMX = tested on: BMX
BRAF = tested on: BRAF
BRK = tested on: T1, BRK
T1 construct: gene PTK6

BRSK1 = tested on: BRSK1
BRSK2 = tested on: BRSK2
BTK = tested on: BTK
BUB1 = tested on: BUB1
CAMK1B = tested on: CAMK1B
CAMK1D = tested on: CAMK1D
CAMK1G = tested on: CAMK1G
CAMK1 = tested on: CAMK1
CAMK2A = tested on: CAMK2A
CAMK2B = tested on: CAMK2B
CAMK2D = tested on: CAMK2D
CAMK2G = tested on: CAMK2G
CAMK4 = tested on: CAMK4
CAMKK1 = tested on: CAMKK1
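Note: KINOMEscan kinase panel screen.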

| Compound | %Inh (BMPR1A) | %Inh (BMPR1B) | %Inh (BMPR2) | %Inh (BMX) | %Inh (BRAF) | %Inh (BRK) | %Inh (BRSK1) | %Inh (BRSK2) | %Inh (BTK) | %Inh (BUB1) | %Inh (CAMK1B) | %Inh (CAMK1D) | %Inh (CAMK1G) | %Inh (CAMK1) | %Inh (CAMK2A) | %Inh (CAMK2B) | %Inh (CAMK2D) | %Inh (CAMK2G) | %Inh (CAMK4) | %Inh (CAMKK1) |
| --- | --- | --- | --- | --- | --- | --- | --- | --- | --- | --- | --- | --- | --- | --- | --- | --- | --- | --- | --- | --- |
| COc1cc2ncn(-c3cc(OCC4CCCO4)c(C(N)=O)s3)c2cc1OC (centres unmarked) [GSK204607] | 0% | 0% | 24% | 19% | 0% | 18% | 15% | 7% | 0% | 32% | 0% | 13% | 0% | 6% | 0% | 0% | 0% | 0% | 0% | 0% |
| COc1ccccc1-c1ccc2c(NC(=O)C3CC3)n[nH]c2n1 [SB-711239] | 0% | 0% | 10% | 16% | 5% | 2% | 0% | 2% | 32% | 11% | 33% | 12% | 27% | 4% | 0% | 0% | 16% | 9% | 0% | 9% |
| COC(=O)c1c(-c2ccccc2)c2cc(C(=O)O)ccc2c(=O)n1Cc1ccccc1 | 0% | 3% | 0% | 17% | 90% | 0% | 0% | 0% | 0% | 0% | 0% | 1% | 6% | 1% | 0% | 0% | 5% | 0% | 18% | 0% |
| Cc1c(Cn2ccn3c(=O)cc(N4CCOCC4)nc23)cccc1C(F)(F)F [GSK2289044] | 0% | 0% | 0% | 38% | 0% | 0% | 0% | 0% | 0% | 0% | 0% | 7% | 13% | 0% | 83% | 79% | 18% | 32% | 5% | 9% |
| CC1=C(C(=O)Nc2cc3cn[nH]c3cc2F)C(c2ccc(C(F)(F)F)cc2)CC(=O)N1 (centres unmarked) [GSK429286] | 0% | 0% | 6% | 4% | 7% | 20% | 5% | 0% | 0% | 18% | 8% | 7% | 0% | 0% | 0% | 0% | 0% | 24% | 0% | 17% |
| CC(=O)Nc1nc2cnc(Nc3cc(NC(=O)c4cccc(CCC#N)c4)ccc3C)nc2s1 | 0% | 0% | 16% | 7% | 97.7% | 0% | 0% | 11% | 32% | 14% | 0% | 30% | 0% | 25% | 20% | 0% | 0% | 0% | 15% | 0% |
| Cc1ccc(-c2cc(-c3c[nH]nc3-c3ccccn3)ccn2)cc1 [GW684088] | 0% | 18% | 0% | 36% | 0% | 3% | 0% | 0% | 51% | 40% | 55% | 13% | 14% | 9% | 2% | 0% | 16% | 25% | 0% | 30% |
| CC(C)(C)c1ccc(C(=O)Nc2cn3cc(Cl)ccc3n2)cc1 | 0% | 3% | 0% | 0% | 9% | 0% | 0% | 0% | 0% | 0% | 0% | 0% | 0% | 0% | 3% | 0% | 3% | 11% | 6% | 95.8% |
| Cn1ccc2ncnc(Oc3ccc(NC(=O)Nc4ccccc4)cc3)c21 | 0% | 0% | 0% | 42% | 0% | 6% | 0% | 17% | 0% | 0% | 4% | 5% | 22% | 0% | 0% | 0% | 13% | 3% | 0% | 0% |
| CC(C)(C)c1ccc(C(=O)Nc2cn3cc(-c4cccnc4)ccc3n2)cc1 | 34% | 0% | 1% | 25% | 0% | 0% | 6% | 25% | 0% | 8% | 24% | 38% | 12% | 4% | 6% | 7% | 24% | 10% | 0% | 21% |
